Shown are actives, neighbours in structure and some others; about 21% of the full set was active somewhere.
IL1B secr inh: inflammasome signaling inhibition, IL-1 beta readout; AID 743279; activity change, % at 57.5 µM; THP-1 LPS/ATP IL-1B secretion, AlphaLISA, 16 h; active compounds read low; 360,000 tested, 4.7% active; in the data active = activity change below about -50%; inconclusive = mostly about -30% to -49%; note: % is set by controls: 0 for no effect and ±100 for the full control effect
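THP-1 cells pretreated 1 hr with compounds (up to 57.5 uM final), then stimulated with LPS (250 ng/mL final) plus ATP (1.25 mM final); secreted IL-1B measured by AlphaLISA after 16 hr, decreased signal indicating inhibition.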
DRD3 antagonist: antagonists of human D3 dopamine receptor | P35462 | D3R cells, DiscoveRx beta-arrestin luminescence, antagonist mode; active compounds read low | max response, negative = inhibition, % | 360,000 tested, 2.5% active | AID 652054; in the data active = max response below about -50%; inconclusive = no clear call, values can overlap the other calls; note: % is set by controls: 0 for no effect and ±100 for the full control effect
Target sequence (P35462 whole entry, looked up): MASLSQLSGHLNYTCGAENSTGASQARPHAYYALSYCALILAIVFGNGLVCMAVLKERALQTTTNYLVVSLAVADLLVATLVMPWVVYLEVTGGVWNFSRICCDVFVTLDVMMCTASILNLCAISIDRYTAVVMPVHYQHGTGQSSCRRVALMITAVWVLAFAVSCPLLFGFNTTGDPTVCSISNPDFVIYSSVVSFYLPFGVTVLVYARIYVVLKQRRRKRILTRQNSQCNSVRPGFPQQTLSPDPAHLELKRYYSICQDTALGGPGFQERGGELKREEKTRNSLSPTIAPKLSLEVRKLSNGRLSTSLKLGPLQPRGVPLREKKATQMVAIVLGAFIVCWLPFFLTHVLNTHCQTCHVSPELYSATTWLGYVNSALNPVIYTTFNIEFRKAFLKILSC
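Cells expressing the human receptor were seeded at 1500 cells/well, incubated overnight at 37 degrees C in 5% CO2, then exposed to library compounds with dopamine controls for 90 minutes at 37 degrees C before luminescent detection.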
D3 ag: D3 dopamine receptor (human) agonism; P35462; D3R DiscoveRx beta-arrestin cells, luminescence, 90 min; max activation, %; 410,000 tested, 0.58% active; AID 652048; in the data active = max activation above about 30%; note: 0% is about no effect
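Agonist-mode cell screen: cells plated at 1500/well and incubated overnight at 37 °C, then exposed to library compounds for 90 min at 37 °C. Detection reagent was added for 30–60 min at room temperature, and luminescence was read.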
TDP1 cell CPT: DT40-hTDP1 cell growth loss with CPT | chicken DT40 Tdp1-/-;hTDP1 cells + 20 nM CPT, ATP luminescence, 48 h | Potency, µM (doses to about 46.2 µM), without a hit: at the highest dose activity change, negative = growth inhibition, actives largely listed as inhibitors | 420,000 tested, 12% active; note: potency is the fitted concentration of half-maximal effect; % is set by controls: 0 for no effect and ±100 for the full control effect; nearly all actives have a fitted effect of over 55% in size
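Chicken DT40 Tdp1-/- cells complemented with human TDP1, 400 cells/well, exposed to compounds plus 20 nM camptothecin for at least 48 h at 37 C; viability read as ATP content by CellTiter-Glo luminescence.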
ClpP mod: qHTS Assay for Activators of ClpP; Potency, µM (series often up to 57.5 µM), for the others: at the top dose activity change, negative = active; AID 651965, 2013; purified B. subtilis ClpP, FRET peptide cleavage, 20 min; ATP-dependent Clp protease proteolytic subunit (Bacillus subtilis (strain 168)), P80244; 340,000 tested, 1.9% active; active = well fitted falling curve with a large enough effect; inconclusive = small, poorly fitted or top-dose-only effect; inactive = no such curve, though single readings can be large or run the other way; note: potency is the fitted concentration of half-maximal effect; the source files actives as falling curves though it sought activators and does not explain the sign; nearly all actives have a fitted effect of over 65% in size
Target sequence (P80244 whole entry, looked up): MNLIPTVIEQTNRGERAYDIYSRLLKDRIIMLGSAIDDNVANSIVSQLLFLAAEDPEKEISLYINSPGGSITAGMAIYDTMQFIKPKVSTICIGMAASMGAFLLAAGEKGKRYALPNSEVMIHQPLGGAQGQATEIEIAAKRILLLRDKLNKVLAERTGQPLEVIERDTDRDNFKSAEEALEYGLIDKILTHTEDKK
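ClpP 10 microg/mL final, pH 8 Tris/KCl buffer with BSA, glycerol, Tween-20; compound pinned in; FRET-FV substrate; RT 20 min; Ex320/Em430; ΔFRET vs ADEP 5.8 microM, DMSO, no enzyme.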
TDP1 cell noCPT: qHTS for Inhibitors of human tyrosyl-DNA phosphodiesterase 1 (TDP1): qHTS in cells in absence of CPT; DT40 Tdp1-/- hTDP1 cells, no CPT, ATP luminescence, 48 h; Potency, µM (series often up to 46.2 µM), without a hit: at the top dose activity change, negative = growth inhibition, actives largely listed as inhibitors; 420,000 tested, 15% active; note: potency is the fitted concentration of half-maximal effect; % is set by controls: 0 for no effect and ±100 for the full control effect; nearly all actives have a fitted effect of over 55% in size
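Camptothecin absent (DMSO only). Human TDP1-complemented DT40 knockout cells, 400 cells/well, 37 °C for minimum 48 hr; ATP measured via CellTiter-Glo, 30 min dark incubation, luminescence.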
* marks the source's active call; other numbers are inactive results. Unless noted, calls come from the whole dose curve; as a rule, active = well fitted inhibition curve with a large enough effect; inconclusive = small, poorly fitted or top-dose-only effect; inactive = flat fitted curve, though single readings scatter.

For CC(=O)c1cccc(CN2CCN(Cc3ccc(F)cc3)C(CCO)C2)c1 (stereo not drawn) the results were IL1B secr inh 5, DRD3 antagonist inconclusive, D3 ag -4, TDP1 cell CPT -29%, ClpP mod 0% and TDP1 cell noCPT inconclusive.
Screening Cc1ccc(CN(Cc2ccco2)C(=O)c2oc3cc(Br)ccc3c2C)cc1 returned D3 ag -6, TDP1 cell CPT inconclusive, ClpP mod -2% and TDP1 cell noCPT inconclusive.
Screening COc1cccc(CN2CCC(Oc3ccc(C(=O)N4CCCCC4)cc3)CC2)c1 returned IL1B secr inh -15, DRD3 antagonist -18, D3 ag -11, TDP1 cell CPT -21%, ClpP mod 0% and TDP1 cell noCPT -11%.
`Cc1ccc(C(=O)Nc2cccc(-c3nc(CNC(=O)[C@@H]4C[C@@H](C)NC(=S)N4)c(C)o3)c2)s1` gave TDP1 cell CPT -13% and TDP1 cell noCPT inconclusive.
CCOc1cc(-c2nc(-c3ccccc3OC)no2)cc(OCC)c1OCC was read as IL1B secr inh inconclusive, DRD3 antagonist 73, D3 ag 30, TDP1 cell CPT inconclusive, ClpP mod inconclusive and TDP1 cell noCPT 29µM*.
COc1ccc(Cn2c(-c3ccc(C)cc3)c[n+]3ccccc23)cc1 was read as IL1B secr inh 0, DRD3 antagonist 2, D3 ag 2, TDP1 cell CPT 1µM* and TDP1 cell noCPT 0.92µM*.
`O=P(O)(O)O` gave D3 ag 3, TDP1 cell CPT -20% and TDP1 cell noCPT -4%.
`Cc1ccccc1C(=O)Nc1nc2nc(-c3ccccc3)cc(=O)n2[nH]1` gave D3 ag 3, TDP1 cell CPT -6%, ClpP mod -8% and TDP1 cell noCPT -17%.
Screening Cc1cc(O)ccc1N/C=C(\C#N)c1nc2ccccc2o1 returned IL1B secr inh 3, DRD3 antagonist 15, D3 ag 7, TDP1 cell CPT inconclusive, ClpP mod 18µM* and TDP1 cell noCPT 12µM*.
For CCN(CC)C(=O)c1cccc(-c2csc(C(C)(O)c3cccc(F)c3)n2)c1 (stereo not drawn) the results were IL1B secr inh -23, DRD3 antagonist 34, D3 ag 11, TDP1 cell CPT 18µM*, ClpP mod 1% and TDP1 cell noCPT 23µM*.
`O=C(COc1cccc(F)c1)Nc1nc(-c2ccccn2)cs1` gave IL1B secr inh 90, DRD3 antagonist 3, D3 ag 2, TDP1 cell CPT 5.2µM*, ClpP mod -1% and TDP1 cell noCPT 2.6µM*.
CCOCCCn1c(=N)c(C(=O)NC(C)c2ccccc2)cc2c(=O)n3cccc(C)c3nc21 (stereo not drawn) was read as D3 ag -3, TDP1 cell CPT 16µM*, ClpP mod 4% and TDP1 cell noCPT 16µM*.
For COc1ccc(CNc2ncnc3ccc(-c4ccoc4)cc23)c(OC)c1 the results were TDP1 cell CPT inconclusive and TDP1 cell noCPT -26%.
For CCN(C(=N)N=C(N)N)c1ccccc1 the results were IL1B secr inh 1, DRD3 antagonist -10, D3 ag -3, TDP1 cell CPT inconclusive, ClpP mod 1% and TDP1 cell noCPT 18µM*.
`Cc1c(C)n(Cc2ccccc2)c2ncnc(Cl)c12` gave IL1B secr inh -8, DRD3 antagonist 13, D3 ag -4, TDP1 cell CPT 15µM*, ClpP mod -9% and TDP1 cell noCPT 3.7µM*.
`CN(C)/C=C(\C#N)c1nc2ccccc2[nH]1` gave IL1B secr inh -11, DRD3 antagonist -14, D3 ag -7, TDP1 cell CPT -2%, ClpP mod 1% and TDP1 cell noCPT inconclusive.
For Cc1cc(C)c2nc(C)cc(Nc3ccc(C(=O)N4CCOCC4)cc3)c2c1 the results were IL1B secr inh -65*, DRD3 antagonist 6, D3 ag -7, TDP1 cell CPT 5% and TDP1 cell noCPT -23%.
`CC1CCC(NC(=O)CNC(=O)Cc2cccc3ccccc23)CC1` (stereo not drawn) gave IL1B secr inh 1, DRD3 antagonist -15, D3 ag -7, TDP1 cell CPT inconclusive, ClpP mod 0% and TDP1 cell noCPT inconclusive.
`Cc1cccc(N(C(=O)c2snc(C(N)=O)c2N)C(C(=O)NCC2CCCO2)c2c[nH]c3ccccc23)c1` (stereo not drawn) gave IL1B secr inh inconclusive, DRD3 antagonist 5, D3 ag -1, TDP1 cell CPT inconclusive and TDP1 cell noCPT inconclusive.
`O=C(CSc1nc(-c2ccco2)cc(C(F)(F)F)n1)Nc1ccc2c(c1)CCC2` gave IL1B secr inh 12, DRD3 antagonist -13, D3 ag -6, TDP1 cell CPT inconclusive, ClpP mod -6% and TDP1 cell noCPT inconclusive.
Screening COC(=O)c1cc2sc(Cl)cc2n1Cc1cc(C)ccc1C returned D3 ag -4, TDP1 cell CPT -16%, ClpP mod 1% and TDP1 cell noCPT -26%.
Cc1ccc(-c2cc(C(=O)N3CCN(c4ccc(O)cc4)CC3)c3ccccc3n2)cc1 was read as IL1B secr inh -24, DRD3 antagonist 41, D3 ag 4, TDP1 cell CPT inconclusive, ClpP mod -14% and TDP1 cell noCPT inconclusive.
`CCN(CC)S(=O)(=O)c1ccc(C(=O)Nc2nnc(C(C)C)s2)cc1` gave IL1B secr inh 2, DRD3 antagonist -69*, D3 ag -3, TDP1 cell CPT -7%, ClpP mod -4% and TDP1 cell noCPT -8%.
CCN(CC)CC(=O)Nc1sc2c(c1C(=O)c1ccccc1OC)CCC2 was read as IL1B secr inh -53*, DRD3 antagonist -13, D3 ag 3, TDP1 cell CPT 16µM*, ClpP mod inconclusive and TDP1 cell noCPT 15µM*.
`c1ccc(CCNc2ncnc3scc(C4COc5ccccc5O4)c23)cc1` (stereo not drawn) gave IL1B secr inh 0, DRD3 antagonist -13, D3 ag 21, TDP1 cell CPT inconclusive, ClpP mod -9% and TDP1 cell noCPT 18µM*.
For COc1cccc(C(=O)Nc2cccc(-c3cn4c(C)csc4n3)c2)c1OC the results were D3 ag 0, TDP1 cell CPT 18µM*, ClpP mod -5% and TDP1 cell noCPT 16µM*.
Screening CC(=O)c1ccc(Nc2nc(C(N)Cc3ccc(N)cc3)cs2)cc1 (stereo not drawn) returned IL1B secr inh -12, DRD3 antagonist -28, D3 ag -8, TDP1 cell CPT inconclusive, ClpP mod -6% and TDP1 cell noCPT inconclusive.

Screening results deposited in PubChem by National Center for Advancing Translational Sciences (NCATS).
